Bioassay records: PubChem, The Scripps Research Institute Molecular Screening Center
PPARg SRC-2 ag: agonists of PPARg-SRC-2 recruitment, primary screen, biochemical, HTS. PPARgamma LBD-SRC-2 recruitment. activation, % at 8 µM. 200,000 tested, 0.34% active. AID 1032, 2008;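 note: 0% = vehicle and 100% = reference agonist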
SRC3 TRFRET art: TR-FRET detection interference compounds, artefact control for PPARgamma SRC-3 recruitment agonists, biochemical, TR-FRET ratio. TR-FRET artefact counter-screen, PPARgamma/SRC-3 format; hits give high values. TR-FRET ratio at 8 µM. 99,000 tested, 0.39% active. AID 1048, 2008; in the data active = TR-FRET ratio above about 2000
PPARg SRC-1 ag: PPARgamma agonists recruiting SRC-1 coactivator, primary screen, biochemical. Peroxisome proliferator-activated receptor gamma (Homo sapiens), P37231. PPARgamma-SRC-1 coactivator recruitment biochemical assay. activation, % at 8 µM. 200,000 tested, 0.41% active. AID 631, 2007; in the data active = activation above about 19%;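 note: 0% = DMSO and 100% = reference agonist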
SRC1 TRFRET art: TR-FRET detection interference compounds, primary screen, artefact control for PPARgamma SRC-1 recruitment agonists, biochemical, TR-FRET emission ratio; 99,000 tested, 0.34% active; AID 1051, 2008; TR-FRET ratio at 8 µM; TR-FRET detection artefact counter-screen; hits give high values; in the data active = TR-FRET ratio above about 2300
PPARg SRC-3 ag: PPARgamma agonists recruiting SRC-3 coactivator, primary screen, biochemical; Peroxisome proliferator-activated receptor gamma (Homo sapiens), P37231; AID 731, 2007; biochemical PPARgamma/SRC-3 coactivator recruitment assay; 200,000 tested, 0.26% active; activation, % at 8 µM; in the data active = activation above about 23%;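 note: 0% = DMSO and 100% = reference agonist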
SRC2 TRFRET art: TR-FRET signal artefacts, primary screen, artefact control for PPARgamma SRC-2 agonist project, biochemical; TR-FRET artefact counter-screen; hits give high values; TR-FRET ratio at 8 µM; 200,000 tested, 0.4% active; in the data active = TR-FRET ratio above about 2000
PPARg SRC2 conf: agonists of PPARgamma SRC-2 coactivator recruitment, confirmation, biochemical, HTS; shares compounds with PPARg SRC-3 ag; biochemical SRC-2 recruitment by PPARgamma; activation, % at 8 µM; 790 tested, 52% active; AID 1297, 2008;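 note: 0% = vehicle alone and 100% = reference agonist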
PPARg SRC1 conf: PPARgamma agonists recruiting SRC-1 coactivator, confirmation, biochemical | shares compounds with PPARg SRC-3 ag | PPARgamma–SRC-1 coactivator recruitment biochemical assay | activation, % at 8 µM | 790 tested, 43% active; in the data active = activation above about 20%;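 note: 0% = vehicle wells and 100% = reference agonist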
PPARg SRC3 conf: PPARgamma-driven SRC-3 coactivator recruitment agonists, confirmation, biochemical; 790 tested, 29% active; activation, % at 8 µM; biochemical PPARgamma-SRC-3 coactivator recruitment, agonist mode; AID 1301, 2008; shares compounds with PPARg SRC-3 ag; in the data active = activation above about 24%;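 note: 0% = vehicle wells and 100% = reference agonist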
Starred values were filed as active, the others as inactive; . = no result given. Only some compounds are listed: those with a hit (about 0.9% of all), similar ones and a draw of the others. Cut-off read from the data, not from the text of the source, unless noted: active = activation above about 22%; inactive = the rest.

SMILES	PPARg SRC-2 ag	SRC3 TRFRET art	PPARg SRC-1 ag	SRC1 TRFRET art	PPARg SRC-3 ag	SRC2 TRFRET art	PPARg SRC2 conf	PPARg SRC1 conf	PPARg SRC3 conf
CCC(CO)NCc1ccccc1OC(C)C (stereo not given)	-4	1501	1	1623	1	1416	.	.	.
Cn1c(C(=O)NCCCN2CCN(c3ccccc3F)CC2)cc2c(=O)n(C)c3ccccc3c21	-11	.	-4	.	-3	1516	.	.	.
O=C(CNC(=O)c1ccc2ccccc2c1)OCC(=O)N1CCN(S(=O)(=O)c2ccc3ccccc3c2)CC1	2	1724	-5	1676	-2	1573	.	.	.
CCOC(=O)c1c(OCC)[nH]c2c1cc(O)c1ccccc12	6	.	19*	.	20	1702	8	8	5
Cc1ccnc(SCC(=O)Nc2sc3c(c2C#N)CCC(C(C)(C)C)C3)n1 (stereo not given)	9	.	2	.	5	1547	.	.	.
COc1ccc2c(c1)c(=O)oc1cc(O)ccc12	5	1675	-2	1714	3	1582	.	.	.
N#Cc1cc(C(=O)c2ccccc2OCC(=O)Nc2ccccc2Cl)cn(C2CCCCC2)c1=O	11	2092*	4	1593	1	1657	.	.	.
CCOc1ccc(N(CC(=O)Nc2nccs2)S(=O)(=O)c2c(C)[nH]c(=O)[nH]c2=O)cc1	5	1377	7	1767	3	1716	.	.	.
O=S(=O)([N-]c1nc2ccccc2nc1-[n+]1ccccc1)c1ccc(F)cc1	6	1652	8	1726	1	1542	.	.	.
C=CCOc1c(Cl)cc(CNc2ccc(C)c(Cl)c2)cc1OC	-8	.	2	.	-10	1597	.	.	.
CN(C)C=Nc1c(C(=O)c2ccccc2)sc2nccc(N(C)C)c12	10	1650	-2	2016	0	1610	.	.	.
CCCSc1nc2c(c(=O)[nH]c(=O)n2C)n1C	10	.	21*	.	15	1609	1	1	1
Cc1ccc(-c2n[nH]c(=S)n2C)cc1Cl	15	1766	26*	2034	6	1847	10	9	10
Cc1ccc(CNC(=O)CSc2c3c(nc4cc(Cl)ccc24)CCCC3)o1	28*	.	12	.	25	1917	27*	18	19
COc1ccc(CC(=O)NCc2nnc(SCC(=O)Nc3ccccc3)n2C)cc1	8	1639	7	1814	1	1582	.	.	.
CCOC(=O)CSc1cc(=O)n(CC)c2ccccc12	36*	.	28*	.	32*	2136*	27*	17	19
CC(C)(C)c1cc[n+](/C(C(=S)Nc2ccccc2F)=C(/[O-])c2ccc3c(c2)OCCO3)cc1	6	1459	7	1902	3	1596	.	.	.
Cc1csc(NC(=O)c2cccc(S(=O)(=O)N3CCN(C)CC3)c2)n1	2	1418	0	1679	2	1457	.	.	.
CN(C)c1ccc(N/C=C/C(=O)c2ccc(F)cc2)cc1	21	.	8	.	27*	1739	9	5	6
CC(C)CC(=O)NC(=S)Nc1cccc2nsnc12	87*	4035*	135*	5013*	62*	3677*	137*	105*	81*
Nc1ccc(-c2nc3ccc(N)cc3[nH]2)cc1	18	2018	31*	2123	8	1836	3	12	3
COc1cccc(NC(=O)CSc2c3c(nc4ccccc24)CCCC3)c1	21	2050	21*	2392*	13	1718	22*	17	15
Cn1c(=O)cc(SCC(=O)NCc2ccc(F)cc2)c2ccccc21	18	2264*	25*	2122	16	2135*	22*	18	15
CN1CCc2c(sc3c2C(=O)NC(c2cccs2)N3)C1 (stereo not given)	9	.	6	.	0	1555	.	.	.
Fc1ccccc1CSc1ncnc2c1oc1ccccc12	19	.	46*	.	51*	2035*	49*	38*	32*
SMILES	PPARg SRC-2 ag	SRC3 TRFRET art	PPARg SRC-1 ag	SRC1 TRFRET art	PPARg SRC-3 ag	SRC2 TRFRET art	PPARg SRC2 conf	PPARg SRC1 conf	PPARg SRC3 conf
O=C(Nc1nc(-c2ccc3c(c2)OCCO3)cs1)c1ccc(S(=O)(=O)N2CCCCC2)cc1	17	.	6	.	9	1917	.	.	.
CCn1c(=O)cc(SCC(=O)N2CCN(C)CC2)c2ccccc21	34*	.	27*	.	40*	2120*	30*	20*	21
O=C(CSc1c2c(nc3cc(Cl)ccc13)CCCC2)NCCCN1CCOCC1	26*	2060*	25*	2212	12	1791	22	18	14
CC(=O)c1cccc(NC(=O)COc2ccccc2C(=O)c2cc(C#N)c(=O)n(C3CCCCC3)c2)c1	2	1952	0	1806	1	1658	.	.	.
O=c1c2c(-c3cccs3)csc2[nH]c(=S)n1-c1ccccc1	43*	.	65*	.	82*	2587*	63*	48*	42*
O=C(CSc1nc2ccccc2s1)Nc1cc(S(=O)(=O)N2CCOCC2)ccc1Cl	12	2069*	6	1864	7	1577	.	.	.
O=C(OCn1ncc(Br)c(Br)c1=O)c1ccccc1Cl	19	.	6	.	21	1784	.	.	.
CC(C)(CO)NCC(O)Cn1cc(C=O)c2ccccc21 (stereo not given)	5	1545	5	1609	-1	1473	.	.	.
Nc1c(C(=O)Nc2ccccc2)sc2nc3c(c(-c4ccco4)c12)CCC3	10	.	6	.	14	1681	.	.	.
O=C(COC(=O)c1ccc(Cl)s1)c1ccc[nH]1	22*	1421	11	1863	7	1677	3	3	7
O=C(CSc1ncnc2c1oc1ccccc12)OCc1ccccc1	55*	.	46*	.	42*	2399*	41*	34*	29*
CC(C)c1ccccc1-n1c(SCC(=O)N2CCc3ccccc3C2)nc2ccccc2c1=O	10	1635	3	1834	2	1633	.	.	.
Nc1ccc(Sc2cnn(-c3ccccc3)c(=O)c2Cl)cc1	6	.	8	.	-2	1527	.	.	.
O=[N+]([O-])c1cc(Br)c(O)c(C=Nc2ccc(N3CCOCC3)cc2)c1	64*	2532*	61*	2849*	45*	2845*	11	16	9
CC(C)C1Cc2c(C#N)c(N)sc(=S)c2CO1 (stereo not given)	39*	.	33*	.	47*	2315*	12	8	5
